Experimental findings from the supplement of paper PMC4709259 are described below.

Counter-ions that a name gives are not always drawn. ± gives the standard deviation.

One test has as its system Jurkat. The experiment in a line: mean cell size (FSC-A) relative to DMSO control (fraction of control); higher = larger cells. Particulars: 48 h. Put shortly:
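Jurkat cells at 600 cells/µl were incubated for 1 h and then treated for 48h with the Enzo Screen-Well FDA Approved Drug Library v2.0 at 25µM, with DMSO at 0.9% (v/v) final. Compounds that reduced counts below 20% of controls were retested in 10-fold dilutions down to 25nM. Cell count and mean cell size, taken as forward scatter area, were measured by flow cytometry relative to solvent-only controls. Each plate carried 6-12 controls, and values are means of 3 biological replicates.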
In the case of `Cc1[nH]c(=O)c(C#N)cc1-c1ccncc1` [Milrinone] (concentration: 25 µM), the mean cell size came out at 0.919 ± 0.051.
On to `COc1ccc(CC(C)NCC(O)c2ccc(O)c(NC=O)c2)cc1` (stereo not given) [Formoterol] (concentration: 25 µM), for which the mean cell size was determined as 0.992 ± 0.033.
The same measure, in the same setting: next, `Cc1cccc(C)c1NC(=O)C1CCCCN1C` (stereo not given) [Mepivacaine·HCl] (concentration: 25 µM): 0.91 ± 0.035; `NC(=O)N[C@@H](CCC(=O)O)C(=O)O` [Carglumic Acid] (concentration: 25 µM): 0.936 ± 0.037.
For `CSc1ccc2c(c1)N(CCC1CCCCN1C)c1ccccc1S2` (stereo not given) [Thioridazine·HCl] (concentration: 2.5 µM), the mean cell size was 1.08 ± 0.014.
`CC(CCc1ccccc1)NCC(O)c1ccc(O)c(C(N)=O)c1` (stereo not given) [Labetalol·HCl] (concentration: 25 µM) yielded a mean cell size of 0.928 ± 0.049.
`CN(Cc1ccc(C(C)(C)C)cc1)Cc1cccc2ccccc12` [Butenafine·HCl] (concentration: 25 µM): the mean cell size worked out at 0.97 ± 0.031.
Same read-out and setting: next, `Nc1nc(O)c2ncn(CCC(CO)CO)c2n1` [Penciclovir] (concentration: 25 µM): 0.95 ± 0.021; `Cn1c(=O)c2c(ncn2CC(O)CO)n(C)c1=O` (stereo not given) [Dyphylline] (concentration: 25 µM): 0.966 ± 0.022.
Still for that read-out and setting: for `O=NN(CCCl)C(=O)NC1CCCCC1` [Lomustine] (concentration: 25 µM) the value was 1.19 ± 0.07; for `O=c1n(CCCN2CCN(c3cccc(Cl)c3)CC2)nc2ccccn12` [Trazodone·HCl] (concentration: 25 µM), 0.967 ± 0.045.

The subject of the next test is Jurkat. Kind of test: cell count relative to DMSO control (fraction of control); higher = more cells (less growth inhibition). Particulars: 48 h.
In turn, `CC1=Nc2ccc(Cl)cc2S(=O)(=O)N1` [Diazoxide] (concentration: 25 µM) registered a cell count of 0.916 ± 0.04.
Same read-out and setting: for `CC(C)C(=O)Nc1ccc([N+](=O)[O-])c(C(F)(F)F)c1` [Flutamide] (concentration: 25 µM) the value was 0.329 ± 0.14.
On the same count and under the same terms, for `CN[C@@H]1[C@H](O[C@H]2[C@H](O[C@H]3[C@H](O)[C@@H](O)[C@H](N=C(N)N)[C@@H](O)[C@@H]3N=C(N)N)O[C@@H](C)[C@]2(O)C=O)O[C@@H](CO)[C@H](O)[C@H]1O` [Streptomycin Sulfate] (concentration: 25 µM) the value was 0.791 ± 0.011.
The same measure, in the same setting: next, `CC(=O)[C@@]1(O)CC[C@H]2[C@@H]3C[C@H](C)C4=CC(=O)C=C[C@]4(C)[C@@]3(F)[C@@H](O)C[C@@]21C` [Fluorometholone] (concentration: 25 µM): 0.639 ± 0.12; `C#C[C@]1(O)CC[C@H]2[C@@H]3CCC4=CC(=O)CC[C@@H]4[C@H]3CC[C@@]21CC` [Levonorgestrel] (concentration: 25 µM): 0.903 ± 0.046.
The compound `CC1=C(C(=O)O)N2C(=O)[C@@H](NC(=O)[C@H](N)c3ccccc3)[C@H]2SC1` [Cephalexin Monohydrate] (concentration: 25 µM) gave a cell count of 0.931 ± 0.068.
`COc1c(N2CCNC(C)C2)c(F)cc2c(=O)c(C(=O)O)cn(C3CC3)c12` (stereo not given) [Gatifloxacin] (concentration: 25 µM) yielded a cell count of 0.661 ± 0.17.
On the same count and under the same terms, for `CO[C@H]1/C=C/O[C@@]2(C)Oc3c(C)c(O)c4c(O)c(c(/C=N/N5CCN(C)CC5)c(O)c4c3C2=O)NC(=O)/C(C)=C\C=C\[C@H](C)[C@H](O)[C@@H](C)[C@@H](O)[C@@H](C)[C@H](OC(C)=O)[C@@H]1C` [Rifampin (Rifampicin)] (concentration: 25 µM) the value was 0.765 ± 0.035.
On the same count and under the same terms, for `C[N+]1(C)[C@@H]2C[C@@H](OC(=O)C(O)(c3cccs3)c3cccs3)C[C@H]1[C@@H]1O[C@@H]12` [Tiotropium Bromide Monohydrate] (concentration: 25 µM) the value was 0.68 ± 0.051; for `OCc1cc(C(O)CNCCCCCCOCCCCc2ccccc2)ccc1O` (stereo not given) [Salmeterol] (concentration: 25 µM), 0.669 ± 0.042; for `OCCN1CCN(CCCN2c3ccccc3Sc3ccc(Cl)cc32)CC1` [Perphenazine] (concentration: 2.5 µM), 0.556 ± 0.11.
On the same count and under the same terms, for `CNC(=C[N+](=O)[O-])NCCSCc1ccc(CN(C)C)o1` [Ranitidine·HCl] (concentration: 25 µM) the value was 0.895 ± 0.11.
Regarding `O=c1[nH]c(=O)n([C@H]2C[C@H](O)[C@@H](CO)O2)cc1F` [Floxuridine] (concentration: 25 nM), the cell count amounted to 0.178 ± 0.096.
As for `CCN(Cc1ccncc1)C(=O)C(CO)c1ccccc1` (stereo not given) [Tropicamide] (concentration: 25 µM), the cell count is 0.925 ± 0.05.
Same read-out and setting: for `CN1CCN(CCCN2c3ccccc3Sc3ccc(C(F)(F)F)cc32)CC1` [Trifluoperazine·HCl] (concentration: 2.5 µM) the value was 0.776 ± 0.13; for `N=c1nc(N2CCCCC2)cc(N)n1O` [Minoxidil] (concentration: 25 µM), 0.703 ± 0.083.
Still for that read-out and setting: for `CC(=O)c1ccc(S(=O)(=O)NC(=O)NC2CCCCC2)cc1` [Acetohexamide] (concentration: 25 µM) the value was 0.723 ± 0.068.
Same read-out and setting: next, `CCC(=O)O[C@]1(C(=O)SCF)[C@H](C)C[C@H]2[C@@H]3C[C@H](F)C4=CC(=O)C=C[C@]4(C)[C@@]3(F)[C@@H](O)C[C@@]21C` [Fluticasone Propionate] (concentration: 25 µM): 1.06 ± 0.053; `CN(C)CC[C@@H](c1ccc(Cl)cc1)c1ccccn1` [Dexchlorpheniramine Maleate] (concentration: 25 µM): 0.526 ± 0.17; `Clc1ccc2c(c1)CCc1cccnc1C2=C1CCNCC1` [Desloratadine] (concentration: 25 µM): 0.702 ± 0.045.
The compound `NS(=O)(=O)c1cc(C2(O)NC(=O)c3ccccc32)ccc1Cl` (stereo not given) [Chlorthalidone] (concentration: 25 µM) showed a cell count of 0.918 ± 0.044.
On the same count and under the same terms, for `CC(=O)/N=c1/sc(S(N)(=O)=O)nn1C` [Methazolamide] (concentration: 25 µM) the value was 0.925 ± 0.091; for `CCCN(CCC)S(=O)(=O)c1ccc(C(=O)O)cc1` [Probenecid] (concentration: 25 µM), 0.595 ± 0.13.
The compound `NC(=O)c1cnccn1` [Pyrazinamide] (concentration: 25 µM) came in with a cell count of 0.808 ± 0.066.
Same read-out and setting: for `CCCCS(=O)(=O)N[C@@H](Cc1ccc(OCCCCC2CCNCC2)cc1)C(=O)O` [Tirofiban·HCl] (concentration: 25 µM) the value was 1.01 ± 0.08.
Still for that read-out and setting: next, `CC(=O)OC[C@H]1O[C@@H]([S-])[C@H](OC(C)=O)[C@@H](OC(C)=O)[C@@H]1OC(C)=O.CCP(CC)CC.[Au+]` [Auranofin] (concentration: 250 nM): 0.762 ± 0.058; `CC(=O)OCC(=O)[C@@]1(O)CC[C@H]2[C@@H]3CCC4=CC(=O)CC[C@]4(C)[C@H]3C(=O)C[C@@]21C` [Cortisone Acetate] (concentration: 25 µM): 0.823 ± 0.082; `COc1c(C)c2c(c(O)c1C/C=C(\C)CCC(=O)OCCN1CCOCC1)C(=O)OC2` [Mycophenolate Mofetil] (concentration: 25 µM): 0.203 ± 0.039.
Still for that read-out and setting: next, `Cc1[nH]c(=O)c(C#N)cc1-c1ccncc1` [Milrinone] (concentration: 25 µM): 0.361 ± 0.085.
Compound `COc1ccc(CC(C)NCC(O)c2ccc(O)c(NC=O)c2)cc1` (stereo not given) [Formoterol] (concentration: 25 µM) yielded a cell count of 0.808 ± 0.044.
The same measure, in the same setting: for `Cc1cccc(C)c1NC(=O)C1CCCCN1C` (stereo not given) [Mepivacaine·HCl] (concentration: 25 µM) the value was 1.31 ± 0.14.
The same measure, in the same setting: next, `NC(=O)N[C@@H](CCC(=O)O)C(=O)O` [Carglumic Acid] (concentration: 25 µM): 0.806 ± 0.1; `CSc1ccc2c(c1)N(CCC1CCCCN1C)c1ccccc1S2` (stereo not given) [Thioridazine·HCl] (concentration: 2.5 µM): 0.646 ± 0.18.
Turning to `CC(CCc1ccccc1)NCC(O)c1ccc(O)c(C(N)=O)c1` (stereo not given) [Labetalol·HCl] (concentration: 25 µM), the cell count was found to be 0.821 ± 0.1.
As for `CN(Cc1ccc(C(C)(C)C)cc1)Cc1cccc2ccccc12` [Butenafine·HCl] (concentration: 25 µM), the cell count amounted to 0.793 ± 0.076.
Compound `Nc1nc(O)c2ncn(CCC(CO)CO)c2n1` [Penciclovir] (concentration: 25 µM) came in with a cell count of 0.993 ± 0.053.
Still for that read-out and setting: for `Cn1c(=O)c2c(ncn2CC(O)CO)n(C)c1=O` (stereo not given) [Dyphylline] (concentration: 25 µM) the value was 0.81 ± 0.037.
Turning to `O=NN(CCCl)C(=O)NC1CCCCC1` [Lomustine] (concentration: 25 µM), the cell count stood at 0.287 ± 0.11.
Same read-out and setting: for `O=c1n(CCCN2CCN(c3cccc(Cl)c3)CC2)nc2ccccn12` [Trazodone·HCl] (concentration: 25 µM) the value was 0.878 ± 0.048.
